The campaign covered roughly 310,000 compounds. About 14,000 (4.5%) showed an effect of 50% or more. The effect is printed as a negative number. The full list was thinned out, with strong results kept by preference.
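Further: peak tail current of the secondary pulse compared with the same well before compound.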

For the experiment, the target named is human ether-à-go-go-related gene (hERG) potassium channel (human, UniProt Q12809). As to the kind of experiment: primary screen, population patch clamp on CHO cells stably expressing hERG; higher = less effect of the substance.
human ether-à-go-go-related gene (hERG) potassium channel, sequence (Q12809 whole entry, looked up): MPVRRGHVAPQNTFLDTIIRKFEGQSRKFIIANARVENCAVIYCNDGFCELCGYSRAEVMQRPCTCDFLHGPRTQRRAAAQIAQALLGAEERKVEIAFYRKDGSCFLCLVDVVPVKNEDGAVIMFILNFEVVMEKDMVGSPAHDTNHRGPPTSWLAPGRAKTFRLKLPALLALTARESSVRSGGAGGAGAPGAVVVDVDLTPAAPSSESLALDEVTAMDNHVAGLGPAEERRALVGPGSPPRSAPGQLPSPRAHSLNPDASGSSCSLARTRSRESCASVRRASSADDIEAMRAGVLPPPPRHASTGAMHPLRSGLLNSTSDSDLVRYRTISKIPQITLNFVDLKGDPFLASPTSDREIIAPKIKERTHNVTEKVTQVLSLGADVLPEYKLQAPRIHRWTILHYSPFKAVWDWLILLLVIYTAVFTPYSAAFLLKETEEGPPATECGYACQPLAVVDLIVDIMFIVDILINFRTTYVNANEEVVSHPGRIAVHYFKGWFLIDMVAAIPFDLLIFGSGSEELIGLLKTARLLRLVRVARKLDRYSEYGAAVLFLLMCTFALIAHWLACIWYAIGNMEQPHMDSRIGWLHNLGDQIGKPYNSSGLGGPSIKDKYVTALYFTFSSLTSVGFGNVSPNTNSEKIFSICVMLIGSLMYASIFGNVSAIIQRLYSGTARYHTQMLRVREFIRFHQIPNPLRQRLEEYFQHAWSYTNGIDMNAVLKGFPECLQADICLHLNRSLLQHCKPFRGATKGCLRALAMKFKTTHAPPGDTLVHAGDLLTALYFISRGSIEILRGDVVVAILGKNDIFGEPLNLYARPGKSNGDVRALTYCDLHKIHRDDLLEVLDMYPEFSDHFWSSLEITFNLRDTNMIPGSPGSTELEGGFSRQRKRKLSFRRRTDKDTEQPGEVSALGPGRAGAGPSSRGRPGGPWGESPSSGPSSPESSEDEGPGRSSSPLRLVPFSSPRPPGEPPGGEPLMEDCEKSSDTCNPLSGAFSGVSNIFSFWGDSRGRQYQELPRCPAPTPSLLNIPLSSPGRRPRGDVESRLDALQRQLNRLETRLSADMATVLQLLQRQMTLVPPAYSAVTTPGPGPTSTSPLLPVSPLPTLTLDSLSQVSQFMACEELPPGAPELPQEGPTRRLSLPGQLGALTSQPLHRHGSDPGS
As for `O=C(Nc1nc(COc2ccccc2)cs1)c1ccccc1F`, the “hERG current change (%, negative = inhibition) at 10uM” value was 24.9%.
`Fc1ccc(OCCOCCN2CCCC2)cc1`: the “hERG current change (%, negative = inhibition) at 10uM” value is -12.6%.
Regarding `COC(=O)C1=C(Nc2ccc(OC)cc2)C=C(C)C(C(=O)OC)C1c1ccc(C)cc1` (stereo not drawn), the “hERG current change (%, negative = inhibition) at 10uM” value is given as 18.9%.
In the case of `COc1ccc(C(c2nnnn2CCc2ccccc2)N2CCN(C3CCCC3)CC2)cc1OC.Cl` (stereo not drawn) it was -64.3%; in that of `O=S(=O)(c1ccc(F)c(F)c1)N1CCN(Cc2ccc3c(c2)OCO3)CC1`, -51.4%; in that of `C[C@]12CC[C@@H](O)C[C@H]1CC[C@@H]1[C@@H]2CC[C@]2(C)C(=O)CC[C@@H]12`, -3.43%.
The value for `Clc1ccc(-c2nnc(SCc3cn4ccsc4n3)n2CC2CCCO2)cc1` (stereo not drawn) was -29.2%; that for `O=C(c1cc(-c2ccncc2)nc2ccccc12)N1CCN(S(=O)(=O)/C=C/c2ccccc2)CC1` was -66.6%; that for `COc1cccc(C(=O)C2CCCN(Cc3c(C)n(C)n(-c4ccccc4)c3=O)C2)c1` (stereo not drawn) was -21.2%.
For `Cc1cc(N2CCC(C(=O)NC3CCCCC3)CC2)nc(-c2ccccc2)n1`, the “hERG current change (%, negative = inhibition) at 10uM” value is -49.6%.
The value for `COc1ccc(S(=O)(=O)c2ccc(OC)c(OC)c2)cc1OC` was -12.2%.
In the case of `COc1cc(O)c(C(CCN2CCN(c3ccccc3)CC2)c2ccc3c(c2)OCO3)c(OC)c1` (stereo not drawn) it was -16.6%; in that of `CC(C)C[C@@H](CO)N(Cc1ccccc1)S(=O)(=O)N(Cc1ccccc1)[C@@H](CO)CC(C)C`, 7.47%; in that of `O=C(NCc1ccco1)c1cc2sccc2n1Cc1ccccc1`, -15.7%.
`Nc1nc(SCc2nc3sc4c(c3c(=O)[nH]2)CCCC4)n[nH]1`: the “hERG current change (%, negative = inhibition) at 10uM” value is listed as 8.47%.
For `CCc1cccc(NC(=O)C2CCCN(c3ncnc4c3nc3n4CCCCC3)C2)c1` (stereo not drawn), the “hERG current change (%, negative = inhibition) at 10uM” value was -46.4%.
The value for `CC(=O)Oc1ccc2c(=O)c(-c3ccccc3)c(C)oc2c1` was 16.2%; that for `O=C(CSc1nnc(NC(=O)c2ccco2)s1)NC1CCCCC1` was 2.07%; that for `COc1cccc(CNC(=O)CC2C(=O)NCCN2CCCc2ccccc2)c1` (stereo not drawn) was -6.17%.
The value for `C/C(Cn1cnc([N+](=O)[O-])n1)=N\NC(=O)c1cccc(F)c1` was 6.43%; that for `CCOC(CNC(=O)c1ccc2c(c1)ncn2-c1ccccc1OC)OCC` was 2.14%; that for `NNC(=O)c1ccc(Cn2cccn2)o1` was 5.58%.
The value for `CN(C)S(=O)(=O)c1ccc(NC(=O)COc2ncnc3sccc23)cc1` was 15.7%; that for `O=C(Nc1cc(S(=O)(=O)N2CCOCC2)ccc1N1CCCC1)C1CC1` was -0.0868%; that for `COc1ccc(CCC(=O)NCCS(=O)(=O)N2CCN(c3ccccc3OC)CC2)cc1` was -8.87%.
For the compound `CC(OC(=O)/C=C/c1ccco1)C(=O)Nc1cccc([N+](=O)[O-])c1` (stereo not drawn), the “hERG current change (%, negative = inhibition) at 10uM” value is reported as 6.57%.
Take `NC(=O)c1ccc(-c2nnn(CC(=O)Nc3cccc(S(=O)(=O)N4CCCC4)c3)n2)cc1`: the “hERG current change (%, negative = inhibition) at 10uM” value is on record as 4.54%.
In the case of `CCCCn1nnc(NC(=O)c2ccc(-c3cccc([N+](=O)[O-])c3)o2)n1` it was -68.5%.
The value for `COc1ccc(-n2c(-c3ccc(Br)cc3)c[n+]3c2CCc2ccccc2-3)cc1.[Br-]` was -85.2%; that for `CNC(=S)N(Cc1ccc(OC)cc1)Cc1cc2cc(C)ccc2[nH]c1=O` was 18%; that for `O=C(NCc1ccncc1)c1ccc(Cl)c(S(=O)(=O)N2CCOCC2)c1` was 12.4%.
Regarding `O=C(Cc1ccsc1)NNC(=O)c1ccccc1O`, the “hERG current change (%, negative = inhibition) at 10uM” value is 7.87%.
In the case of `COc1cc(/C=C2\C(=N)N3N=C(S(C)(=O)=O)SC3=NC2=O)ccc1OS(=O)(=O)c1ccc(C)cc1` it was 6.9%.
As to `OCCC1CN(Cc2cnc(N3CCCC3)s2)CCN1Cc1ccccc1` (stereo not drawn), the “hERG current change (%, negative = inhibition) at 10uM” value is -0.21%.
As for `O=C(Nc1ccc(CN2CCOCC2)cc1)c1ccc(-c2cccc([N+](=O)[O-])c2)o1`, the “hERG current change (%, negative = inhibition) at 10uM” value is on record as -48.3%.
The value for `CCN1CCN(CCOCCOc2ccccc2-c2ccccc2)CC1.O=C(O)C(=O)O` was -35.6%; that for `Cc1ccsc1-c1nc(CN2CCN(C)C(=O)[C@@H]2C)c(C)o1` was -52.5%; that for `CCOC(=O)C1(C)NC(c2ccco2)C2C(=O)N(c3ccc(C)cc3)C(=O)C21` (stereo not drawn) was 11.3%.
In the case of `O=C(O)COc1cccc2nsnc12` it was 4.42%; in that of `Cc1c(C)n2c(SCC(=O)N3CC(C)OC(C)C3)nnc2[nH]c1=O` (stereo not drawn), 9.45%; in that of `O=C(CSc1nnc(-c2ccco2)n1Cc1ccccc1)OC1CCCCC1`, -92.1%.
The value for `Cc1ccc(OCc2nc(C#N)c(NCCCn3ccnc3)o2)cc1` was -56%; that for `Cc1cc(N/N=C/c2ccc([N+](=O)[O-])o2)nc2ccccc12` was 1.15%.
As for `COc1cccc(/C=C2/Sc3ccc(C(=O)NCCN4CCCC4)cc3NC2=O)c1`, the “hERG current change (%, negative = inhibition) at 10uM” value is on record as -39.1%.
The value for `O=C(NCCOc1ccc(Cl)cc1)C1CC(=O)N(c2ccc3c(c2)OCCO3)C1` (stereo not drawn) was -27.9%; that for `Cc1cccc(N(Cc2cc3ccc(C)cc3[nH]c2=O)C(=O)c2ccco2)c1` was -8.8%; that for `COc1ccccc1NC(=O)N(Cc1cc2cc(OC)c(OC)cc2[nH]c1=O)CC1CCCO1` (stereo not drawn) was -9.13%.
In the case of `CN(C)S(=O)(=O)c1cccc(NC(=S)N/N=C/C(c2ccccc2)c2ccccc2)c1` it was 1.1%; in that of `COc1cccc(C2c3[nH]c4ccccc4c3CCN2Cc2cccn2-c2ncccn2)c1` (stereo not drawn), -76.1%; in that of `CN(C(=O)c1nn(C)c2c1CSc1ccccc1-2)c1ccccc1Cl`, 3.14%.
In the case of `Cc1ccc(-c2nc(CN(C)Cc3ccc4nccnc4c3)c(C)o2)s1` it was -10.3%; in that of `CCOC(=O)C1CCN(c2ccc([N+](=O)[O-])cc2)CC1`, -68.9%; in that of `CSc1ncc(/C=C2/C(=O)NC(=O)N(C)C2=O)cn1`, 18.8%.
For the compound `CN(C1CCCC1)C1CCN(C(=S)Nc2cc(F)cc(F)c2)CC1`, the “hERG current change (%, negative = inhibition) at 10uM” value came to -42%.
With `Cc1ccc(S(=O)(=O)NC(CC(C)C)C(=O)NCC(C)(C)N2CCOCC2)cc1` (stereo not drawn), the “hERG current change (%, negative = inhibition) at 10uM” value is on record as 11.6%.
On to `COc1ccccc1NC(=O)C(C)N1C(=O)c2ccccc2C1=O` (stereo not drawn), for which the “hERG current change (%, negative = inhibition) at 10uM” value came out at 5.76%.
As for `Cc1cccc(CCNC(=O)Cn2ncc3c([nH]c4ccccc43)c2=O)c1`, the “hERG current change (%, negative = inhibition) at 10uM” value was found to be 14.2%.
In the case of `CCN(CC(=O)Nc1ccc2c(c1)OCCO2)S(=O)(=O)c1cccs1` it was -4.54%; in that of `Cc1ccc2nc(-c3ccc(-c4cccc(Cl)c4)cc3)c(NCc3ccccc3)n2c1.O=C(O)C(F)(F)F`, -1.52%.
In the case of `Cc1cc(C)cc(NC(=O)CSc2nc3c(oc4ccccc43)c(=O)n2-c2ccccc2)c1` it was -11.1%; in that of `COc1ccccc1Nc1nc(N)nc(CN2CCN(c3ccccc3)CC2)n1`, -52.9%.
Regarding `CCCN1CCN(C(=O)CCS(=O)(=O)c2cc3c(cc2Cl)NC(=O)CO3)CC1`, the “hERG current change (%, negative = inhibition) at 10uM” value is given as -48%.
On to `Cc1ccc(Nc2nc(Oc3ccc(OCc4ccccc4)nn3)nc(N3CCOCC3)n2)cc1`, for which the “hERG current change (%, negative = inhibition) at 10uM” value worked out at 3.53%.
Regarding `COc1ccc(C)cc1NC(=O)CN1C(=O)COc2ccc(S(=O)(=O)N3CCC(C)CC3)cc21`, the “hERG current change (%, negative = inhibition) at 10uM” value came to 26.3%.
The value for `CCOc1ccc(C(=O)N2CCn3c2nc2ccccc23)cc1` was -5.37%; that for `C/C(=N/NC(=O)CNC(=O)c1ccco1)c1ccc(Cl)cc1` was -1.47%.
With `COCCn1c(-c2ccc(C#N)cc2)nc2c1c(=O)[nH]c(=O)n2Cc1ccccc1`, the “hERG current change (%, negative = inhibition) at 10uM” value was -33.9%.
In the case of `CCN(CC(=O)Nc1c(F)cccc1F)C(=O)Cc1c(C)nc2ccccc2c1C`, the “hERG current change (%, negative = inhibition) at 10uM” value is -55.1%.
For `CC(C)CSc1oc(-c2ccco2)nc1S(=O)(=O)c1ccccc1`, the “hERG current change (%, negative = inhibition) at 10uM” value is recorded as -19.7%.
With `O=C(Nc1ccccn1)C1CCN(C(=O)c2ccc(F)cc2)CC1`, the “hERG current change (%, negative = inhibition) at 10uM” value is 3.81%.
The value for `Cc1ccc(C2=NN(CC(=O)NCc3ccccn3)C(=O)CC2)cc1` was -11.6%; that for `CC(C)CN1CCC(=O)N([C@H](CSc2ccccc2)Cc2ccccc2)CC1` was -67.9%.
Regarding `O=c1cc(O)c2c(=O)n(-c3ccccc3)c3c(c2o1)CCCCC3`, the “hERG current change (%, negative = inhibition) at 10uM” value amounted to -0.822%.
The value for `Cc1ncc([N+](=O)[O-])n1CC(=O)NCc1ccccc1` was 16%.
In the case of `CN(C)CCOCCOc1ccc(Cl)c2ccccc12.O=C(O)C(=O)O` it was -44.5%; in that of `COc1cc(O)c(C(CC(=O)N2CCOCC2)c2ccc3c(c2)OCO3)c(OC)c1` (stereo not drawn), 7.98%; in that of `O=C(O)COCC(=O)Nc1ccc(OCCc2ccccc2)cc1`, 11.8%.
Regarding `CCOC(=O)N1CCC(N2CCCC(C(=O)c3cccc(OC)c3)C2)CC1` (stereo not drawn), the “hERG current change (%, negative = inhibition) at 10uM” value is -64.8%.
In the case of `CCOC(=O)CSc1ccc2nnc(-c3ccncc3)n2n1` it was -31.4%; in that of `O=c1c(Oc2ccccc2F)coc2cc(OCc3cnn(-c4ccccc4)c3)ccc12`, -55%.
In the case of `CC1CCCC(NC(=S)Nc2cccc(S(=O)(=O)N(C)C)c2)C1C` (stereo not drawn) it was 13.7%; in that of `O=C(Nc1ccnn1C1CCN(Cc2ccccc2F)CC1)C1CCCC1`, -45.4%; in that of `CN=C1CN(O)C(c2ccccc2)=c2cc(Cl)ccc2=N1`, 18.6%.
In the case of `CCCCn1c(SCC(=O)Nc2cccc(OC)c2)nc2ccc(N3CCOCC3)cc2c1=O` it was -9.77%; in that of `COCCCNC(=O)c1ccc(CS(=O)(=O)c2ccc(Br)cc2)o1`, -14.3%.
For the compound `CN(C)CCCNCC(=O)Nc1ccc(Cl)cc1C(=O)c1ccccc1.O=C(O)C(=O)O`, the “hERG current change (%, negative = inhibition) at 10uM” value is listed as -69%.
As for `O=C(CCCN1CCC(C(=O)c2ccc(F)cc2)CC1)c1ccc(F)cc1`, the “hERG current change (%, negative = inhibition) at 10uM” value is recorded as -78.5%.
The value for `Fc1ccc(CSc2nnc(CN3CCOCC3)n2-c2ccccc2)c(Cl)c1` was -24%; that for `O=C(C1CCCN(c2nnc(-n3cccc3)s2)C1)N1CCN(c2ccccc2)CC1` (stereo not drawn) was -47%.
The value for `CCN(CC)CCCNC(=O)CNC(=O)c1nn(-c2ccc(OC)cc2)c(=O)c2ccccc12` was 23.8%.

Source of the values: article PMC4336329 (PLoS ONE, 2015).
